Values joined by “and” are separate entries in the source; they are usually repeats but may differ in a detail not shown here. Equal entries are not always repeated. The whole screen tested about 5,500 compounds, of which about 2,000 (36%) were called active. Roughly 18% stayed inconclusive and do not appear here. Rule as the data show it: active = normalized growth mostly below about 0.91 (no sharp cut-off); inconclusive = no clear call, values can overlap the other calls; inactive = mostly above about 0.92. The list shows a part of the results.
Test: chemical genetic growth profiling, strain panel (AID 1159580);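 also: tested at 20 µM; growth read once vehicle control cultures reached saturation at 30 °C; 1 = growth at the plate median or of vehicle wells; lower values mean less growth of the strain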
Conditions: S. cerevisiae deletion strains, growth OD

Measured: normalized growth

CCCCCc1c2c(cc(O)c1C(=O)O)OC(=O)c1c(cc(OC)cc1C(=O)CCCC)O2
inactive: locus YAL021C, strain ccr4, stronger effect = lower value 0.954 | locus YAL026C, strain drs2, stronger effect = lower value 1.01 | locus YAL030W, strain snc1, stronger effect = lower value 0.993 | locus YBL061C, strain skt5, stronger effect = lower value 0.999 | locus YBR009C, strain hhf1, stronger effect = lower value 1.01 | locus YBR021W, strain FUR4, stronger effect = lower value 1.02 | locus YBR023C, strain chs3, stronger effect = lower value 1 | locus YBR171W, strain sec66, stronger effect = lower value 1 | locus YBR229C, strain ROT2, stronger effect = lower value 0.935 | locus YBR231C, strain swc5, stronger effect = lower value 0.988 | locus YBR279W, strain paf1, stronger effect = lower value 1.01 | locus YCL011C, strain gbp2, stronger effect = lower value 0.997 | locus YCL016C, strain dcc1, stronger effect = lower value 0.994 | locus YCL029C, strain bik1, stronger effect = lower value 0.989 | locus YCL069W, strain vba3, stronger effect = lower value 1.03 | locus YCR088W, strain abp1, stronger effect = lower value 1 | locus YDL005C, strain med2, stronger effect = lower value 0.977 | locus YDL035C, strain GPR1, stronger effect = lower value 0.945 | locus YDL040C, strain nat1, stronger effect = lower value 0.994 | locus YDL074C, strain BRE1, stronger effect = lower value 0.982 | locus YDL101C, strain DUN1, stronger effect = lower value 0.998 | locus YDL185W, strain tfp1, stronger effect = lower value 0.968 | locus YDL192W, strain arf1, stronger effect = lower value 0.968 | locus YDR001C, strain nth1, stronger effect = lower value 1 | locus YDR069C, strain doa4, stronger effect = lower value 0.985 | locus YDR101C, strain arx1, stronger effect = lower value 0.961 | locus YDR137W, strain rgp1, stronger effect = lower value 0.941 | locus YDR150W, strain NUM1, stronger effect = lower value 0.99 | locus YDR159W, strain sac3, stronger effect = lower value 0.994 | locus YDR162C, strain NBP2, stronger effect = lower value 0.955 | locus YDR195W, strain ref2 0.977 | locus YDR297W, strain sur2, stronger effect = lower value 0.995 | locus YDR318W, strain mcm21, stronger effect = lower value 0.99 | locus YDR334W, strain swr1, stronger effect = lower value 1.01 | locus YDR335W, strain msn5, stronger effect = lower value 1 | locus YDR388W, stronger effect = lower value 0.997 | locus YDR392W, strain spt3, stronger effect = lower value 0.988 | locus YDR502C, strain sam2, stronger effect = lower value 1.03 | locus YEL003W, strain gim4, stronger effect = lower value 1.01 | locus YEL037C, strain rad23, stronger effect = lower value 1.01 | locus YEL061C, strain CIN8 (second series), stronger effect = lower value 1.02 | locus YER015W, strain faa2, stronger effect = lower value 1 | locus YER016W, strain bim1, stronger effect = lower value 0.989 | locus YER110C, stronger effect = lower value 0.973 | locus YER111C, strain swi4, stronger effect = lower value 0.995 | locus YER155C, strain BEM2 (second series), stronger effect = lower value 0.998 | locus YER155C, strain BEM2, stronger effect = lower value 1.01 | locus YER167W, strain BCK2, stronger effect = lower value 0.985 | locus YFR010W, strain ubp6, stronger effect = lower value 1 | locus YGL078C, strain dbp3, stronger effect = lower value 0.977 | locus YGL086W, strain mad1, stronger effect = lower value 1 | locus YGL167C, strain pmr1, stronger effect = lower value 0.977 | locus YGL173C, strain kem1, stronger effect = lower value 0.991 | locus YGL227W, strain vid30, stronger effect = lower value 1.03 | locus YGL240W, strain doc1, stronger effect = lower value 0.964 | locus YGL248W, strain PDE1, stronger effect = lower value 0.99 | locus YGL253W, strain hxk2, stronger effect = lower value 1.01 | locus YGR135W, strain pre9, stronger effect = lower value 1.04 | locus YGR252W, strain gcn5, stronger effect = lower value 1.01 | locus YHR013C, strain ard1, stronger effect = lower value 0.989 | locus YHR027C, strain rpn1, stronger effect = lower value 1.01 | locus YHR030C, strain SLT2, stronger effect = lower value 0.961 | locus YHR079C, strain IRE1 (second series), stronger effect = lower value 0.988 | locus YHR079C, strain IRE1, stronger effect = lower value 0.959 | locus YHR094C, strain hxt1, stronger effect = lower value 0.983 | locus YHR129C, strain ARP1, stronger effect = lower value 0.993 | locus YHR142W, strain chs7, stronger effect = lower value 1.02 | locus YHR200W, strain rpn10, stronger effect = lower value 0.987 | locus YIL066C, strain RNR3, stronger effect = lower value 0.978 | locus YIL073C, strain SPO22, stronger effect = lower value 0.97 | locus YIL125W, strain kgd1, stronger effect = lower value 0.991 | locus YIR030C, strain dcg1, stronger effect = lower value 0.986 | locus YJL092W, strain hpr5, stronger effect = lower value 1.01 | locus YJL095W, strain BCK1 (second series), stronger effect = lower value 0.997 | locus YJL095W, strain BCK1, stronger effect = lower value 1.06 and 0.972 | locus YJL115W, strain asf1, stronger effect = lower value 0.982 | locus YJL129C, strain trk1, stronger effect = lower value 1.02 | locus YJL134W, strain LCB3, stronger effect = lower value 0.977 | locus YJL154C, strain vps35, stronger effect = lower value 0.996 | locus YJL164C, strain tpk1, stronger effect = lower value 0.995 | locus YJL166W, strain qcr8, stronger effect = lower value 0.979 | locus YJL168C, strain set2, stronger effect = lower value 0.991 | locus YJL187C, strain SWE1 (second series), stronger effect = lower value 1.01 | locus YJL187C, strain SWE1, stronger effect = lower value 1 | locus YJR043C, strain POL32, stronger effect = lower value 0.941 | locus YJR066W, strain TOR1, stronger effect = lower value 0.961 | locus YJR075W, strain HOC1, stronger effect = lower value 0.993 | locus YKL009W, strain mrt4, stronger effect = lower value 0.971 | locus YKL068W, stronger effect = lower value 0.995 | locus YKL085W, strain MDH1 (second series), stronger effect = lower value 0.995 | locus YKL085W, strain MDH1, stronger effect = lower value 0.995 | locus YKL160W, strain elf1, stronger effect = lower value 1.01 | locus YKR001C, strain vps1, stronger effect = lower value 0.985 | locus YKR026C, strain gcn3, stronger effect = lower value 0.998 | locus YKR091W, strain srl3, stronger effect = lower value 0.997 | locus YLL001W, strain dnm1, stronger effect = lower value 1.01 | locus YLL026W, stronger effect = lower value 0.995 | locus YLL041C, strain sdh2, stronger effect = lower value 0.986 | locus YLR027C, strain aat2, stronger effect = lower value 1.01 | locus YLR039C, strain RIC1, stronger effect = lower value 0.955 | locus YLR058C, strain SHM2, stronger effect = lower value 0.97 | locus YLR102C, strain apc9, stronger effect = lower value 0.979 | locus YLR113W, strain HOG1, stronger effect = lower value 0.929 | locus YLR221C, strain rsa3, stronger effect = lower value 0.99 | locus YLR258W, strain gsy2, stronger effect = lower value 1.01 | locus YLR262C, strain YPT6 (second series), stronger effect = lower value 0.993 | locus YLR262C, strain YPT6, stronger effect = lower value 0.967 | locus YLR268W, strain sec22, stronger effect = lower value 0.972 | locus YLR320W, strain mms22, stronger effect = lower value 0.979 | locus YLR342W, strain FKS1, stronger effect = lower value 0.981 | locus YLR357W, strain rsc2, stronger effect = lower value 0.923 | locus YLR370C, strain arc18, stronger effect = lower value 0.997 | locus YLR371W, strain rom2, stronger effect = lower value 0.981 | locus YLR384C, strain iki3, stronger effect = lower value 0.995 | locus YLR418C, strain cdc73, stronger effect = lower value 1.04 | locus YML016C, strain PPZ1, stronger effect = lower value 0.96 | locus YML032C, strain rad52, stronger effect = lower value 0.996 | locus YML120C, strain ndi1, stronger effect = lower value 0.995 | locus YML124C, strain tub3, stronger effect = lower value 0.995 | locus YMR058W, strain fet3, stronger effect = lower value 0.987 | locus YMR078C, strain ctf18, stronger effect = lower value 0.983 | locus YMR125W, strain sto1, stronger effect = lower value 0.996 | locus YMR129W, stronger effect = lower value 1.01 | locus YMR205C, strain PFK2, stronger effect = lower value 0.992 | locus YMR223W, strain ubp8, stronger effect = lower value 1.01 | locus YMR231W, strain pep5, stronger effect = lower value 0.994 | locus YMR307W, strain GAS1, stronger effect = lower value 1.03 | locus YNL067W, strain RPL9B, stronger effect = lower value 0.999 | locus YNL071W, strain lat1, stronger effect = lower value 1 | locus YNL153C, strain GIM3, stronger effect = lower value 1.02 | locus YNL183C, strain NPR1, stronger effect = lower value 0.937 | locus YNL209W, strain ssb2, stronger effect = lower value 1.01 | locus YNL233W, strain BNI4, stronger effect = lower value 1.03 | locus YNL248C, strain rpa49, stronger effect = lower value 0.993 | locus YNL250W, strain rad50, stronger effect = lower value 0.991 | locus YNL271C, strain bni1, stronger effect = lower value 0.99 | locus YNL298W, strain CLA4, stronger effect = lower value 0.959 | locus YNL307C, strain MCK1, stronger effect = lower value 1 | locus YNL322C, strain KRE1 (second series), stronger effect = lower value 0.998 | locus YNL322C, strain KRE1, stronger effect = lower value 0.986 | locus YNR049C, strain mso1, stronger effect = lower value 0.982 | locus YNR052C, strain pop2, stronger effect = lower value 1.01 | locus YOL012C, strain htz1 1.1 | locus YOL147C, strain pex11, stronger effect = lower value 0.993 | locus YOR001W, strain rrp6, stronger effect = lower value 1 | locus YOR061W, strain CKA2, stronger effect = lower value 0.942 | locus YOR069W, strain VPS5, stronger effect = lower value 0.993 | locus YOR070C, strain gyp1, stronger effect = lower value 0.999 | locus YOR080W, strain dia2, stronger effect = lower value 0.99 | locus YOR083W, strain WHI5, stronger effect = lower value 0.991 | locus YOR106W, strain vam3, stronger effect = lower value 0.995 | locus YOR136W, strain idh2, stronger effect = lower value 1 | locus YOR144C, strain elg1, stronger effect = lower value 0.983 | locus YOR184W, strain ser1, stronger effect = lower value 0.951 | locus YOR231W, strain MKK1, stronger effect = lower value 0.983 | locus YOR265W, strain rbl2, stronger effect = lower value 0.991 | locus YOR270C, strain vph1, stronger effect = lower value 1.02 | locus YOR290C, strain snf2, stronger effect = lower value 1.02 | locus YOR316C, strain cot1, stronger effect = lower value 1 | locus YPL051W, strain arl3, stronger effect = lower value 1 | locus YPL078C, strain atp4, stronger effect = lower value 0.992 | locus YPL106C, strain sse1, stronger effect = lower value 0.951 | locus YPL240C, strain hsp82, stronger effect = lower value 0.998 | locus YPL241C, strain CIN2, stronger effect = lower value 0.991 | locus YPL256C, strain CLN2, stronger effect = lower value 0.989 | locus YPR119W, strain clb2, stronger effect = lower value 1 | locus YPR141C, strain kar3, stronger effect = lower value 0.987 | locus YPR163C, strain tif3, stronger effect = lower value 0.984 | locus YPR167C, strain met16, stronger effect = lower value 1 | strain wtn01, stronger effect = lower value 0.96

From PubChem BioAssay AID1159580 (chemical genetic matrix, 2015)
